The values below come from the supplement of paper PMC10646978.

± gives the standard deviation.

Holding throughout (conditions): modulator concentration 10 µM
Assay [1] relates to RAW-Dual (murine macrophage reporter line). Put plainly: NF-kB reporter (SEAP) activity fold change vs agonist alone; higher = enhanced NF-kB activity. An outline of the steps: (§1)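 RAW-Dual murine macrophage reporter cells were plated at 50 000 per well in 384-well plates, pin-transferred compound to 10 μM final, and pre-incubated for 1 hour at 37 °C before a PRR agonist was added and the cells incubated overnight. NF-κB activity was read from supernatant SEAP with QUANTI-Blue at 620 nm absorbance, and IRF activity from Lucia luciferase with QUANTI-Luc by luminescence. Each signal was expressed as fold change by dividing by the mean agonist-only control on the same plate. Two replicate plates were averaged, with errors obtained by propagation.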

Assay [2] shares this test system. Put plainly: IRF reporter (Lucia luciferase) activity fold change vs agonist alone; higher = enhanced IRF activity. The method in brief:
as §1

Assay [3] has the same test system. Put plainly: viability score (confluency relative to resting cells, overnight) (fraction); higher = more viable, active = viable (0.7 or more). An outline of the steps: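 Confluency was the readout: RAW-Dual macrophages were imaged with IncuCyte after an overnight exposure to compound at 10 μM final. IncuCyte software produced two masks over all imaged wells. The viability score expresses confluency against resting cells, and both masks had to exceed 70% of resting cells for a compound to meet the cutoff.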

The mark [4] stands for this setting: agonist: CpG ODN 1826 0.5 ug/mL.

Regarding `CC1=C(O)C(=O)C=C2C1=CC=C1C2(C)CCC2(C)C3CC(C)(C(=O)O)CCC3(C)CCC12C` (stereo not drawn), the values for the NF-kB reporter in assay [1] (setting [4]), in assay [1] (agonist: LPS 0.1 ug/mL) and in assay [1] (agonist: MPLA […]) were 0.062 ± 0.0049, 0.048 ± 0.0035 and 0.0885 ± 0.0089, respectively. Also, the IRF reporter in assay [2] (agonist: 3'3'-cGAMP 10 ug/mL) came out at 0.0157 ± 0.0014; in assay [2] (agonist: LPS 0.1 ug/mL) it was 0.116 ± 0.081; in assay [2] (agonist: MPLA […]), 0.071 ± 0.039. Besides, the viability score in assay [3] is 0.381 (inactive).
For the compound `CC12CCC3C(CC=C4CC(O)CCC43C)C1CC(=Cc1cccc(F)c1)C2=O` (stereo not drawn), the NF-kB reporter in assay [1] (setting [4]) was determined as 0.722 ± 0.046; in assay [1] (agonist: LPS 0.1 ug/mL), 1 ± 0.061; in assay [1] (agonist: MPLA […]), 1.05 ± 0.083. Further, the results for the IRF reporter in assay [2] (agonist: 3'3'-cGAMP 10 ug/mL), in assay [2] (agonist: LPS 0.1 ug/mL) and in assay [2] (agonist: MPLA […]) were 0.907 ± 0.03, 1.61 ± 0.13 and 1.31 ± 0.12, respectively. The viability score in assay [3] was 0.933 (active).
Regarding `CC12CCC3C(CCC4CC(Cl)CCC43C)C1CCC2=O` (stereo not drawn), the NF-kB reporter in assay [1] (setting [4]) was found to be 0.925 ± 0.074; in assay [1] (agonist: LPS 0.1 ug/mL), 0.921 ± 0.077; in assay [1] (agonist: MPLA […]) it was 0.906 ± 0.094. For the same compound, the IRF reporter in assay [2] (agonist: 3'3'-cGAMP 10 ug/mL) was 0.961 ± 0.11; in assay [2] (agonist: LPS 0.1 ug/mL), 0.953 ± 0.11; in assay [2] (agonist: MPLA […]), 0.955 ± 0.16. Moreover, the viability score in assay [3] is 1.05 (active).
For `Cc1cccc(-n2c(C)nc3ccccc3c2=O)n1`, the NF-kB reporter was 0.88 ± 0.052 in assay [1] (setting [4]), 0.827 ± 0.1 in assay [1] (agonist: LPS 0.1 ug/mL) and 0.949 ± 0.039 in assay [1] (agonist: MPLA […]). Further, the IRF reporter in assay [2] (agonist: 3'3'-cGAMP 10 ug/mL) amounted to 1.02 ± 0.041; in assay [2] (agonist: LPS 0.1 ug/mL) it was 1.02 ± 0.054; in assay [2] (agonist: MPLA […]), 0.935 ± 0.19. The viability score in assay [3] is 0.998 (active).
For `COc1cc(CNCCc2c[nH]c3ccccc23)cc(OC)c1O`, the NF-kB reporter in assay [1] (setting [4]) stood at 0.642 ± 0.052; in assay [1] (agonist: LPS 0.1 ug/mL), 0.811 ± 0.12; in assay [1] (agonist: MPLA […]) it was 1.04 ± 0.096. Besides, the IRF reporter in assay [2] (agonist: 3'3'-cGAMP 10 ug/mL) was determined as 0.93 ± 0.043; in assay [2] (agonist: LPS 0.1 ug/mL), 1.44 ± 0.11; in assay [2] (agonist: MPLA […]), 1.56 ± 0.15. The viability score in assay [3] is 1 (active).
For the compound `CN1C2CCC1CC(OC(=O)[C@H](CO)c1ccccc1)C2` (stereo partly drawn), the results for the NF-kB reporter in assay [1] (setting [4]), in assay [1] (agonist: LPS 0.1 ug/mL) and in assay [1] (agonist: MPLA […]) were 1.05 ± 0.096, 0.961 ± 0.051 and 0.984 ± 0.031, respectively. In addition, the IRF reporter in assay [2] (agonist: 3'3'-cGAMP 10 ug/mL) is 0.955 ± 0.069; in assay [2] (agonist: LPS 0.1 ug/mL), 0.968 ± 0.088; in assay [2] (agonist: MPLA […]) it was 0.858 ± 0.14. For the same compound, in assay [3], the viability score was 0.997 (active).
For `CC(C)NC(C)C(O)c1ccc2c(c1)CCCC2.Cl` (stereo not drawn), the NF-kB reporter in assay [1] (setting [4]) was 0.838 ± 0.066; in assay [1] (agonist: LPS 0.1 ug/mL), 1 ± 0.086; in assay [1] (agonist: MPLA […]) it was 1.1 ± 0.038. Moreover, the IRF reporter worked out at 0.818 ± 0.091 in assay [2] (agonist: 3'3'-cGAMP 10 ug/mL), 1 ± 0.099 in assay [2] (agonist: LPS 0.1 ug/mL) and 0.891 ± 0.23 in assay [2] (agonist: MPLA […]). Further, in assay [3], the viability score is 0.994 (active).
In the case of `COc1ccc(N2C(=O)C(=Cc3ccc(OCc4ccc(F)cc4)c(OC)c3)C(=O)NC2=S)cc1`, the NF-kB reporter worked out at 1.08 ± 0.11 in assay [1] (setting [4]), 1.04 ± 0.085 in assay [1] (agonist: LPS 0.1 ug/mL) and 0.932 ± 0.057 in assay [1] (agonist: MPLA […]). Also, the IRF reporter was 0.919 ± 0.042 in assay [2] (agonist: 3'3'-cGAMP 10 ug/mL), 1.02 ± 0.062 in assay [2] (agonist: LPS 0.1 ug/mL) and 1.05 ± 0.13 in assay [2] (agonist: MPLA […]). The viability score in assay [3] was 1.01 (active).
For `CC(C)c1c(CN(C)C(C)Cc2ccccc2)n(C)n(-c2ccccc2)c1=O` (stereo not drawn) [Prestw-703], the NF-kB reporter in assay [1] (setting [4]) came out at 1.35 ± 0.082; in assay [1] (agonist: LPS 0.1 ug/mL) it was 1 ± 0.17; in assay [1] (agonist: MPLA […]) it was 1.05 ± 0.067. Also, the figures for the IRF reporter in assay [2] (agonist: 3'3'-cGAMP 10 ug/mL), in assay [2] (agonist: LPS 0.1 ug/mL) and in assay [2] (agonist: MPLA […]) were 0.792 ± 0.03, 1.02 ± 0.073 and 0.995 ± 0.14, respectively. For the same compound, the viability score in assay [3] is 0.998 (active).
On to `COc1ccc(CCNCc2cccc3ccccc23)cc1OC`, for which the values for the NF-kB reporter in assay [1] (setting [4]), in assay [1] (agonist: LPS 0.1 ug/mL) and in assay [1] (agonist: MPLA […]) were 0.222 ± 0.016, 0.82 ± 0.059 and 0.867 ± 0.058, respectively. The figures for the IRF reporter in assay [2] (agonist: 3'3'-cGAMP 10 ug/mL), in assay [2] (agonist: LPS 0.1 ug/mL) and in assay [2] (agonist: MPLA […]) were 0.872 ± 0.047, 1.32 ± 0.093 and 1.44 ± 0.14, respectively. Besides, the viability score in assay [3] was 0.947 (active).
Consider `CC12CCC3C(CCC4CC(O)CCC43C)C1CCC2O` (stereo not drawn), for which the NF-kB reporter in assay [1] (setting [4]) was determined as 1.23 ± 0.29; in assay [1] (agonist: LPS 0.1 ug/mL), 0.968 ± 0.059; in assay [1] (agonist: MPLA […]), 2.43 ± 1.5. Further, the IRF reporter in assay [2] (agonist: 3'3'-cGAMP 10 ug/mL) was 0.891 ± 0.037; in assay [2] (agonist: LPS 0.1 ug/mL) it was 1.13 ± 0.18; in assay [2] (agonist: MPLA […]), 1.21 ± 0.14. In assay [3], the viability score was 0.963 (active).
As for `Clc1cccc(CNCCc2c[nH]c3ccccc23)c1`, the results for the NF-kB reporter in assay [1] (setting [4]), in assay [1] (agonist: LPS 0.1 ug/mL) and in assay [1] (agonist: MPLA […]) were 0.317 ± 0.028, 0.978 ± 0.11 and 0.992 ± 0.099, respectively. In addition, the IRF reporter in assay [2] (agonist: 3'3'-cGAMP 10 ug/mL) stood at 1.13 ± 0.028; in assay [2] (agonist: LPS 0.1 ug/mL), 2.3 ± 0.24; in assay [2] (agonist: MPLA […]) it was 1.7 ± 0.26. Moreover, the viability score in assay [3] is 0.258 (inactive).
In the case of `CC(C)N(CCC(C(N)=O)(c1ccccc1)c1ccccn1)C(C)C` (stereo not drawn), the NF-kB reporter in assay [1] (setting [4]) worked out at 0.86 ± 0.23; in assay [1] (agonist: LPS 0.1 ug/mL), 0.945 ± 0.09; in assay [1] (agonist: MPLA […]), 0.99 ± 0.067. Moreover, the IRF reporter in assay [2] (agonist: 3'3'-cGAMP 10 ug/mL) worked out at 0.849 ± 0.064; in assay [2] (agonist: LPS 0.1 ug/mL), 0.94 ± 0.2; in assay [2] (agonist: MPLA […]), 1.12 ± 0.13. For the same compound, in assay [3], the viability score was 0.998 (active).
Turning to `CC(C(O)c1ccccc1)N(C)C` (stereo not drawn), the NF-kB reporter is 0.96 ± 0.084 in assay [1] (setting [4]), 0.883 ± 0.065 in assay [1] (agonist: LPS 0.1 ug/mL) and 0.955 ± 0.091 in assay [1] (agonist: MPLA […]). The figures for the IRF reporter in assay [2] (agonist: 3'3'-cGAMP 10 ug/mL), in assay [2] (agonist: LPS 0.1 ug/mL) and in assay [2] (agonist: MPLA […]) were 0.995 ± 0.031, 1.26 ± 0.12 and 1.3 ± 0.19, respectively. Further, the viability score in assay [3] was 1 (active).
